Screening data: PubChem BioAssay, National Center for Advancing Translational Sciences (NCATS)
The list is not random: actives were taken first. Their share in the collection is about 22%.
Pf growth 48h = P. falciparum growth inhibition at 48 hours (one generation); AID 504832; 310,000 tested, 5.9% active; P. falciparum luciferase growth in erythrocytes, 48 h; Potency, µM (highest dose often 28.7 µM), hits mostly inhibitors
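Compounds are pin-transferred into medium, infected erythrocytes (2% hematocrit, 0.1% parasitemia final) are added, and plates sit one parasite generation at 37 C in 5% CO2. Detection reagent is then added and luminescence measured.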
Pf growth 96h = inhibits malaria parasite growth, 96 h | P. falciparum luciferase reporter growth, 96 h | Potency, µM (top dose mostly 28.7 µM), actives largely listed as inhibitors | 320,000 tested, 6.9% active | AID 504834
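96 h incubation, 37 C, 5% CO2, of luciferase-reporter P. falciparum-infected RBCs (2% hematocrit, 0.05% parasitemia final) with test compounds; endpoint luminescence.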
LmPK inhibitor = blocks Leishmania mexicana pyruvate kinase activity; purified LmPK, Kinase-Glo ATP luminescence, 1 h; Potency, µM (doses to about 57.5 µM), hits mostly inhibitors; 290,000 tested, 0.37% active
Target sequence (Q27686 whole entry, looked up): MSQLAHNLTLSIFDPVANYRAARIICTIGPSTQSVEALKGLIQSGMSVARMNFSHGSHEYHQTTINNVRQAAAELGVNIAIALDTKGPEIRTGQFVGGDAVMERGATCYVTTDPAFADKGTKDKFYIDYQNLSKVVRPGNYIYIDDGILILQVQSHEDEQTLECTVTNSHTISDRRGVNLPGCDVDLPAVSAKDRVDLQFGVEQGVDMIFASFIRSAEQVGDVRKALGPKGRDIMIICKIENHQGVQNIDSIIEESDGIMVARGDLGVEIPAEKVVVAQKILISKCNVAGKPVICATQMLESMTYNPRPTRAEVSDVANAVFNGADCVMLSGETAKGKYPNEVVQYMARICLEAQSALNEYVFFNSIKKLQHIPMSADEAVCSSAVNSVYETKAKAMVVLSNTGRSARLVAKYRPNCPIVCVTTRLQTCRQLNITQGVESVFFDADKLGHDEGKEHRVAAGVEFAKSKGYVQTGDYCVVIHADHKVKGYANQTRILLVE
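qHTS format; LmPK 0.1 nM; substrates PEP 0.5 mM and ADP 0.1 mM. One-hour room-temperature incubation, then coupled luciferase luminescence; 0.5 nM enzyme wells mark activation.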
Shiga toxin inh = inhibitors of Shiga toxin in Vero cells | Vero cells, Shiga toxin protein synthesis inhibition reporter | inhibition, % at 38.7 µM | 290,000 tested, 9.2% active | AID 2315; in the data active = inhibition mostly above about 28%, no sharp cut-off; inactive = mostly below about 43%
Cycloheximide cs = counter-screen hit for Shiga toxin inhibitors, cycloheximide; cell reporter, cycloheximide protein synthesis inhibition counterscreen; max response, %; 300,000 tested, 12% active; AID 2314; in the data active = max response mostly above about 13%, no sharp cut-off; inactive = mostly below about 14%; note: read at 38.3 µM for the half of the compounds with a filed dose
Large screens that a line does not name were inactive. Unless noted, calls come from the whole dose curve; as a rule, active = well fitted inhibition curve with a large enough effect; inconclusive = small, poorly fitted or top-dose-only effect, or another doubt; inactive = no such curve, though single readings can be large or run the other way.

O=C(CNC(=O)c1ccc(Br)o1)NNC(=O)c1ccc(Br)cc1	none (no result: LmPK inhibitor, Shiga toxin inh, Cycloheximide cs)
COCC(=O)Nc1c(C(=O)Nc2ccc3c(c2)OCO3)oc2ccccc12	none
Cc1ccc(Cn2nnnc2CN2CCC(NC(=O)c3ccc(Br)cc3)CC2)cc1	Pf growth 48h 3.7µM, Pf growth 96h inconclusive
Cc1cc(C)nc(Nc2n[nH]c(C)n2)n1	none
CCCCCCCCCCCCCCCC(=O)OC[C@H](O)[C@H]1OC[C@@H](O)[C@@H]1O	none (no result: LmPK inhibitor, Shiga toxin inh, Cycloheximide cs)
S=C(NCCc1ccccc1)NC1CCC(NC(=S)NCCc2ccccc2)CC1 (configuration not stated)	Pf growth 96h inconclusive
O=C(N/N=C\c1cccnc1)c1ccccc1O	Shiga toxin inh 33, Cycloheximide cs 23
Cc1ccc(NC(=O)C2(N(C(=O)Cn3nnnc3N)c3ccc(C)cc3)CCCCC2)cc1	Pf growth 96h 13.1µM
COc1ccc(N(C(=O)c2snc(C(N)=O)c2N)C(C(=O)NC2CCCC2)c2cc(OC)ccc2OC)c(OC)c1 (configuration not stated)	Pf growth 48h 1.9µM
COc1ccc([C@@H]2C[C@H]3CN(Cc4ccccc4OC)C(=O)[C@]34CCCN24)cc1C	none
O=C(COC(=O)c1ccccc1S(=O)(=O)N1CCCCC1)NCC(F)(F)F	Pf growth 96h 13µM
Cc1ccc(Cl)cc1N1CCN(C(=O)c2ccc3c(c2)CCN3S(C)(=O)=O)CC1	Pf growth 48h inconclusive
CCCNC(=O)NC(=O)CSc1ccc2c(c1)OCCO2	none (no result: Pf growth 96h)
CCn1nc(C)c(/C=N/NC(=O)Cn2nccc2C)c1C	Shiga toxin inh 71.7, Cycloheximide cs 37.4
COc1ccc(C(=O)Nc2nnc(SCC(=O)NC3CC3)s2)cc1	Pf growth 96h inconclusive, Shiga toxin inh 51, Cycloheximide cs 39
CCN(C1CCCCC1)S(=O)(=O)c1ccc(S(=O)(=O)N2CCN(CCC#N)CC2)cc1	Pf growth 48h inconclusive, Pf growth 96h 6.57µM
CCOCCOC(=O)c1cccc(NC(=O)OCC)c1	none (no result: Pf growth 48h)
CCOc1ncccc1C(=O)N(CC)CC(=O)NCc1ccc(Cl)cc1	none
COc1cccc(NC(=O)CN(C)C(=O)CC2CC3CCC2C3)c1 (configuration not stated)	Pf growth 96h inconclusive (no result: LmPK inhibitor, Shiga toxin inh, Cycloheximide cs)
COc1ccc(C2SCCN2C(=S)Nc2cccc(C(F)(F)F)c2)cc1 (configuration not stated)	Pf growth 48h 2.33µM, Pf growth 96h 9.28µM
CCOC(=O)c1ccc(N2C(=O)c3n[nH]c(C)c3C2c2ccc(OC)c(OC)c2)cc1 (configuration not stated)	Pf growth 48h inconclusive, Pf growth 96h 9.3µM
O=C(Nc1ccc(OCc2ccccc2)cc1)Nc1ccccc1C(=O)NCCCN1CCOCC1	Pf growth 48h inconclusive, LmPK inhibitor 14.1µM, Shiga toxin inh 48.3, Cycloheximide cs 35.5
O=C(NCC(=O)N1CCOCC1)c1ccc(Br)cc1	none
CCOC(=O)N1CCN(C(=O)CSCc2ccccc2C)CC1	Shiga toxin inh 59.9, Cycloheximide cs 36.7
CC(=O)c1ccc(S(=O)(=O)NC2CCSc3ccccc32)cc1 (configuration not stated)	none
NS(=O)(=O)c1cccc(NC(=O)CCSc2ccccc2Cl)c1	Shiga toxin inh 68, Cycloheximide cs 61
Cc1ccn2cc(-c3cnoc3C)nc2c1	LmPK inhibitor inconclusive (no result: Pf growth 96h)
COc1ccc(C(=O)Nc2ccc(NC(=O)c3cccc(F)c3)cn2)cc1	Pf growth 48h inconclusive, Pf growth 96h inconclusive
CC(C)(O)C#Cc1ccc(C(=O)NCCC(=O)O)s1	none
COc1ccc(Nc2nc(N)c3ccccc3n2)c(OC)c1	Pf growth 48h inconclusive, Shiga toxin inh 45, Cycloheximide cs 34
O=C(O)CSc1nnc(NC(=O)CN2CCOCC2)s1	none
CCn1c(O)c(C=Nc2ccccc2)sc1=O	none
O=C(NCC1CCCO1)c1c(O)nc2sccn2c1=O (configuration not stated)	none (no result: LmPK inhibitor, Shiga toxin inh, Cycloheximide cs)
CCn1nnc2cc(C(=O)Nc3cc(OC)cc(OC)c3)ccc21	none (no result: LmPK inhibitor, Shiga toxin inh, Cycloheximide cs)
O=C(/C=C/c1cccc(F)c1)Nc1nccs1	Shiga toxin inh 117, Cycloheximide cs 47
O=C(NC(=S)Nc1ccccc1N1CCCC1)c1ccc(F)cc1	Pf growth 48h inconclusive
COc1ccc(NN=Nc2nc3c([nH]2)c(=O)n(C)c(=O)n3C)cc1	Shiga toxin inh 84, Cycloheximide cs 40
Cc1ccc(S(=O)(=O)N2CCCC2CNC(=O)C(=O)NCCN2CCOCC2)cc1 (configuration not stated)	none (no result: LmPK inhibitor, Shiga toxin inh, Cycloheximide cs)
Cc1ccc(NC(=O)COC(=O)Cn2cnc3c2c(=O)n(C)c(=O)n3C)c(Cl)c1	none
Cc1cc(C(=O)CSc2ccc(F)cc2)cc(C)c1O	Shiga toxin inh 61, Cycloheximide cs 35
COCCCn1c(SCC(=O)OC2CCCCC2)nnc1-c1ccco1	Pf growth 48h inconclusive, Pf growth 96h inconclusive, Cycloheximide cs 17.0
Cc1c(NCc2nc3ccccc3[nH]2)c(=O)n(-c2ccccc2)n1C	Pf growth 96h 13µM, Cycloheximide cs 29
Cc1ccc(S(=O)(=O)NCCc2ccncc2)cc1C	none
COc1ccc(S(=O)(=O)N2CCCC(C(=O)N3CCOCC3)C2)cc1OC (configuration not stated)	none
CNc1ccc(/C=C2\CSc3ccccc3C2=O)cc1[N+](=O)[O-]	Pf growth 48h inconclusive, Pf growth 96h inconclusive
COc1ccc2nc(NC(=O)C3=NN(c4ccccc4)C(=O)CC3)sc2c1	Pf growth 96h inconclusive, Cycloheximide cs 18
C(=C\c1ccccc1)/C=N/Nc1nc2ccccc2s1	Shiga toxin inh 95.2, Cycloheximide cs 34.0
COc1ccc(Cl)cc1Nc1nc(N)nc(C(F)(F)F)n1	none
Cc1ccc(/C=N/NC(=O)c2ccc(NC(=O)c3ccccc3Cl)cc2)o1	Pf growth 48h inconclusive
Cc1c(C(=O)N/N=C/c2ccccc2)[nH]c2ccc(Cl)cc12	Pf growth 96h inconclusive, Shiga toxin inh 41, Cycloheximide cs 27
COc1ccc(-n2c(Cc3cccn3C)nnc2SCC(=O)Nc2ccc(C(C)=O)cc2)cc1	Pf growth 96h 0.465µM (no result: Pf growth 48h)
Cc1cc(C(=O)NNC(=O)c2ccc(NC(=O)CC#N)cc2)c(C)o1	Pf growth 48h inconclusive (no result: LmPK inhibitor, Shiga toxin inh, Cycloheximide cs)
CC(=O)N1CC(=O)N=C1SCC(=O)Nc1nc(-c2ccccc2)c(-c2ccccc2)s1	Pf growth 48h 14.7µM, Pf growth 96h inconclusive
CCOC(=O)c1[nH]c(C)c(C(=O)N2CCN(c3ccccc3)CC2)c1C	Pf growth 48h inconclusive
CCCN1CCC(NC(=S)Nc2ccc([N+](=O)[O-])cc2)CC1	Pf growth 48h 3.7µM, Pf growth 96h inconclusive, Cycloheximide cs 10.2
COc1ccc(CCNC(=O)Cn2ccc3c(OC)cccc3c2=O)cc1OC	none
COc1ccc(CNC(=O)CSc2nc(-c3ccccc3)cc(-c3cccs3)c2C#N)cc1	Pf growth 96h 6.6µM (no result: Pf growth 48h)
COc1ccc(CCNC(=O)c2c(C)nc3ccccn23)cc1OC	none
COc1cc(/C=N/NC(=O)C2c3ccccc3Oc3ccccc32)ccc1O	Pf growth 48h inconclusive, Pf growth 96h 13µM
O=C(c1ccccc1)N1CCN(CC(O)COc2cccc3ccccc23)CC1 (configuration not stated)	Pf growth 48h inconclusive (no result: Shiga toxin inh)
CCc1ccc(C(=O)NC2CCCCC2)s1	Shiga toxin inh 67, Cycloheximide cs 53 (no result: Pf growth 96h)
Cc1ncc(CN2CCCC(C(=O)Nc3ccc(-c4cccc(F)c4)cc3)C2)n1C (configuration not stated)	Pf growth 48h 14.7µM
